From PubChem BioAssay (EPA / NIEHS) come the findings set out here.

The source made the active and inactive calls. How the source made its calls: active means hit-call score of the fitted dose curve at least 0.9, where 1 is the maximum; inactive means score below 0.9.

Experiment [1] is described as follows: ATG_M_06_CIS: Attagene CIS-FACTORIAL HepG2 Assay for M06 Transcription Factor (Internal Marker) (AID 2282950). To be noted: HepG2 Attagene CIS-FACTORIAL M06 internal marker reporter; actives raise or lower the signal. The method in brief: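 Serves as a background control readout. Transfected HepG2 exposed to compounds for 24 h, then reporter transcripts quantified by fluorescent RT-PCR and capillary electrophoresis. Both directions fitted against DMSO baseline.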

Experiment [2] concerns the target Hypoxia-inducible factor 1-alpha (Homo sapiens) (UniProt Q16665). The experiment can be described thus: ATG_HIF1a_CIS: Attagene CIS-FACTORIAL HepG2 Assay for human Hypoxia Inducible Factor 1 (HIF1A) (AID 2282951). To be noted: HepG2 Attagene cis-factorial HIF1a reporter transcription; actives raise or lower the signal. In a few lines: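 Fluorescence intensity of capillary-separated, 6-FAM-labelled reporter amplicons gives mRNA induction in HepG2 cells carrying transfected cis-promoter reporter units; cells exposed 24 h, responses fitted up or down from DMSO.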

The target of experiment [3] is Hepatocyte nuclear factor 6 (Homo sapiens) (UniProt Q9UBC0). The experiment can be described thus: ATG_HNF6_CIS: Attagene CIS-FACTORIAL HepG2 Assay for human Hepatocyte Nuclear Factor 6 (HNF6) (AID 2282952). Conditions: HepG2 Attagene cis-factorial HNF6 reporter transcription; actives raise or lower the signal. In a few lines: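 HepG2 cells transiently transfected with cis-element-driven multiplexed reporter units measuring endogenous transcription factor activity. After 24 h exposure, reporter mRNA quantified by RT-PCR, FAM-labelled fragments and capillary electrophoresis; bidirectional fitting versus DMSO.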

Experiment [4] deals with Heat shock factor protein 1 (Homo sapiens) (UniProt Q00613). The experiment can be described thus: ATG_HSE_CIS: Attagene CIS-FACTORIAL HepG2 Assay for human Heat Shock Transcription Factor 1 (HSE) (AID 2282953). Conditions: HepG2 HSE cis-reporter, Attagene RNA transcription; actives raise or lower the signal. The method in brief: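 Endogenous transcription factor activity in transiently transfected HepG2, read as reporter mRNA by RT-PCR with fluorescent capillary electrophoresis after 24 h. Gain or loss of signal fitted versus DMSO baseline.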

Experiment [5] is described as follows: ATG_MRE_CIS: Attagene CIS-FACTORIAL HepG2 Assay for human Metal Responsive Element (MRE) (AID 2282954). Conditions: HepG2 MRE cis-reporter transcription, Attagene multiplex; actives raise or lower the signal. In a few lines:
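HepG2 cells transiently transfected with cis-element-driven reporter units; mRNA measured 24 h after dosing. Reporter transcripts quantified by RT-PCR, FAM labelling, HpaI digestion and capillary electrophoresis; bidirectional fit versus DMSO.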

Experiment [6] deals with Paired box protein Pax-6 (Homo sapiens) (UniProt P26367). The experiment can be described thus: ATG_Pax6_CIS: Attagene CIS-FACTORIAL HepG2 Assay for human Paired Box 6 (PAX6) (AID 2282956). Conditions: HepG2 CIS-FACTORIAL PAX6 reporter transcription, RNA readout; actives raise or lower the signal. In a few lines: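 Transient MRTU transfection of HepG2 → compound exposure 24 h → TriZol RNA, oligo(dT) RT → PCR, 6-FAM primer extension, HpaI cut → capillary electrophoresis; activity fitted both directions against DMSO.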

Experiment [7] in a line: ATG_PXRE_CIS: Attagene CIS-FACTORIAL HepG2 Assay for human Pregnane X Receptor Element (PXRE) (AID 2282957). To be noted: HepG2 Attagene CIS-FACTORIAL PXRE reporter, mRNA; actives raise or lower the signal. In a few lines: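 HepG2 cells transiently transfected with cis-element-driven multiplexed reporter units; after 24 h chemical exposure, reporter mRNA measured by RT-PCR, 6-FAM labelling, HpaI digestion and capillary electrophoresis. Bidirectional fitting relative to DMSO.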

The nature of experiment [8]: ATG_PPRE_CIS: Attagene CIS-FACTORIAL HepG2 Assay for human Peroxisome Proliferator-activated Response Element (PPRE) (AID 2282958). Conditions: HepG2 PPRE cis-element reporter, Attagene transcription factor profiling; actives raise or lower the signal. The method in brief:
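In this cell-based multiplex, a PPRE cis element drives a reporter sequence in transiently transfected HepG2 cells. Following 24 h treatment, labeled cDNA amplicons are sized and quantified by capillary electrophoresis, with DMSO defining baseline.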

Experiment [9] can be described thus: ATG_RORE_CIS: Attagene CIS-FACTORIAL HepG2 Assay for human RAR-related Orphan Receptor Element (RORE) (AID 2282959). Conditions: HepG2 Attagene cis-factorial RORE reporter, mRNA; actives raise or lower the signal. In a few lines:
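Endogenous factor activity at a cis response element is read as reporter transcript levels in HepG2 cells, 24 h post-dose. Transcripts are quantified by RT-PCR with capillary electrophoresis, and data fitted in both directions against DMSO.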

A short description of experiment [10]: ATG_PBREM_CIS: Attagene CIS-FACTORIAL HepG2 Assay for human Phenobarbital-responsive Enhancer Module (PBREM) (AID 2282955). Conditions: HepG2 PBREM cis-reporter, Attagene multiplexed transcription; actives raise or lower the signal. The method in brief: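 Cells were transfected with cis-element reporter units and treated for 24 h, after which RNA was extracted and reporter transcripts measured by RT-PCR and capillary electrophoresis.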

Sequence of Heat shock factor protein 1 (Homo sapiens) (Q00613 whole entry, looked up): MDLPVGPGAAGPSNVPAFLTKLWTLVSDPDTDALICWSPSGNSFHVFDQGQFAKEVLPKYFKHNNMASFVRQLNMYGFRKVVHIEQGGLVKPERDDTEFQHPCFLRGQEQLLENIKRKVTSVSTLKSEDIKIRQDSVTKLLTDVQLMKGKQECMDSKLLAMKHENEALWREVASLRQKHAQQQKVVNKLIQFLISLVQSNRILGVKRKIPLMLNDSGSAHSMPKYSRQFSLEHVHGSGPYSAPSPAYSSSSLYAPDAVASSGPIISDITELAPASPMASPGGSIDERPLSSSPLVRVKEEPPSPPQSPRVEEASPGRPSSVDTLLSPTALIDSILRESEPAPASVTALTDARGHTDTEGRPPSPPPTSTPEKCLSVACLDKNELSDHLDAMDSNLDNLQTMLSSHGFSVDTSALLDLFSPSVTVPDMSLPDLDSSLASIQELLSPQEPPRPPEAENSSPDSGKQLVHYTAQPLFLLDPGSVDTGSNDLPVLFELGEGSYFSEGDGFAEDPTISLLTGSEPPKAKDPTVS
Sequence of Hepatocyte nuclear factor 6 (Homo sapiens) (Q9UBC0 whole entry, looked up, the tested form may be a part): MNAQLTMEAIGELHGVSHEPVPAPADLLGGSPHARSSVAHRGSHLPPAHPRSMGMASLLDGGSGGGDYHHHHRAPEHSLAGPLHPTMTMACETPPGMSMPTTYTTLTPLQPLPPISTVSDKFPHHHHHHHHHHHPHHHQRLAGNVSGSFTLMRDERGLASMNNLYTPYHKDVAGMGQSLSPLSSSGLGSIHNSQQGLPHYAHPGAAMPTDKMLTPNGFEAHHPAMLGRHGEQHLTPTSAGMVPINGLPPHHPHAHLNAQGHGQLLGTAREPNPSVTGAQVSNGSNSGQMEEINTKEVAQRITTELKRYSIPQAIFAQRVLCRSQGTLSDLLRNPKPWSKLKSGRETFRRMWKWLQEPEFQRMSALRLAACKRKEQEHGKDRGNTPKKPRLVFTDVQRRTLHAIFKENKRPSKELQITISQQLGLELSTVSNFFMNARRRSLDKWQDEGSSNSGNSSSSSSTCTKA
Sequence of Paired box protein Pax-6 (Homo sapiens) (P26367 whole entry, looked up): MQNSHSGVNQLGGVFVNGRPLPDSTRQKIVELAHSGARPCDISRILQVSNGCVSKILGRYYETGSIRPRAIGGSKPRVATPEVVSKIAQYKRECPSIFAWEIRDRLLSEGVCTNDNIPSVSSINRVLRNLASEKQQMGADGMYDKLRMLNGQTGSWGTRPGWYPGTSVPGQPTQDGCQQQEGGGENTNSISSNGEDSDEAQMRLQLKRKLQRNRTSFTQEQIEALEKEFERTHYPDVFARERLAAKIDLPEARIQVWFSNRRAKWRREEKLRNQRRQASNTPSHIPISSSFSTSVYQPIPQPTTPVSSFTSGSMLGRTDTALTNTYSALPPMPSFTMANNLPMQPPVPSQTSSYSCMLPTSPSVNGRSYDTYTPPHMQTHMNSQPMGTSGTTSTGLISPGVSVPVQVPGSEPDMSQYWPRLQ
Sequence of Hypoxia-inducible factor 1-alpha (Homo sapiens) (Q16665 whole entry, looked up): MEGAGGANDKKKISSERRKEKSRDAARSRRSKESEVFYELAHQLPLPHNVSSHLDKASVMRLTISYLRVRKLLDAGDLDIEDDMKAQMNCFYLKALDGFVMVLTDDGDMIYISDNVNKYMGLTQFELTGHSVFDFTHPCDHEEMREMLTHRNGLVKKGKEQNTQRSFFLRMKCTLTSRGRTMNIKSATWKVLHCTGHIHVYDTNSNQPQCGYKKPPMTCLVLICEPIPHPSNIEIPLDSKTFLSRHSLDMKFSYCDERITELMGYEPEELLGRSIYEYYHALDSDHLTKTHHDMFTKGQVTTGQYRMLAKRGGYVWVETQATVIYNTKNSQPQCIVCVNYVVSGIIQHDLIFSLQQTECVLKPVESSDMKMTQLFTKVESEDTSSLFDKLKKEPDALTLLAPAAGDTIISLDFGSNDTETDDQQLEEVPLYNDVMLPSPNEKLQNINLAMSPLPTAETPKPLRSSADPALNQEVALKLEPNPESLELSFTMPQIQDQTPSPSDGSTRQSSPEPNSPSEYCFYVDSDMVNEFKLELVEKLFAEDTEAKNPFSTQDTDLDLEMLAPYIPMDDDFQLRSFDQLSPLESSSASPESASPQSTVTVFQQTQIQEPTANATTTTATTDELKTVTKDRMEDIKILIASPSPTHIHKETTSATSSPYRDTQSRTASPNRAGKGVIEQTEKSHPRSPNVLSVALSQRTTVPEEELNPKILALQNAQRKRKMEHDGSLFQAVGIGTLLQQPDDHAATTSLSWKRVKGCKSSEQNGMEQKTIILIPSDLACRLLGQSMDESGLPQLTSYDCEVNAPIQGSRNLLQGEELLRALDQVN

Usually AC50 stands for the midpoint of the concentration-response curve, whichever way the signal moves. Turning to `CC(=O)OC(c1ccccc1)C(Cl)(Cl)Cl` (stereo not given), the call in experiment [1], in experiment [2], in [3], in experiment [4], in experiment [5] and in experiment [6] was inactive. Moreover, the outcome in experiment [8] and in [9] was inactive. Besides, in experiment [7], the concentration at half-maximal activity (AC50) is 48.6 µM (active).

For `CC1CN1P(=O)(N1CC1C)N1CC1C` (stereo not given), the compound was called inactive in experiment [1], in experiment [2], in [3], in experiment [4], in [10] and in experiment [6]. Also, the result in [7] and in [9] was inactive.

As to `Cl/C=C/Cl`, the compound was classed as inactive in experiment [1], in experiment [2], in experiment [3], in [4], in experiment [5] and in [6]. Further, the outcome in experiment [7] and in experiment [9] was inactive.

Regarding `ClCC(Cl)CCl`, the outcome in experiment [1], in experiment [2], in [3], in [4], in experiment [10] and in experiment [6] was inactive. The call in [9] was inactive.

In the case of `CCc1ccccc1C`, the compound was called inactive in experiment [1], in experiment [2], in experiment [3], in [4], in experiment [5] and in experiment [6]. The result in experiment [7], in experiment [8] and in experiment [9] was inactive.

On to `O=P(O)(O)CN(CP(=O)(O)O)CP(=O)(O)O`, for which the call in experiment [1], in experiment [2], in [3], in experiment [4], in [5] and in experiment [6] was inactive. Further, the compound was classed as inactive in [7] and in experiment [9].

As to `NC(=S)Nc1ccccc1`, the compound was called inactive in experiment [1], in [2], in [3], in experiment [4], in experiment [5] and in experiment [6]. For the same compound, the result in experiment [7], in [8] and in experiment [9] was inactive.

For the compound `CCOP(=S)(OCC)Oc1ccc(S(C)=O)cc1` (stereo not given), the result in experiment [1], in experiment [2], in experiment [3], in experiment [4], in experiment [10] and in experiment [6] was inactive. The outcome in [8] and in experiment [9] was inactive. For the same compound, in [7], the AC50 was 15.9 µM (active).

Take `O=C(NCO)NCO`: the outcome in experiment [1], in experiment [2], in [3], in experiment [4], in [10] and in experiment [6] was inactive. For the same compound, the compound was called inactive in experiment [8] and in experiment [9].

`O=C(c1ccccc1)C(Cl)Cl`: the call in experiment [1], in experiment [2], in experiment [3], in [4], in experiment [7] and in experiment [9] was inactive. In addition, the half-maximal activity concentration (AC50) in experiment [6] is 26.8 µM (active).

Regarding `COc1ccc(C=O)cc1OC`, the outcome in experiment [1], in experiment [2], in experiment [3], in [4], in experiment [10] and in experiment [6] was inactive. The call in [9] was inactive. Besides, the AC50 in experiment [7] is 32 µM (active).

For `CNC`, the compound was called inactive in experiment [1], in [2], in experiment [3], in experiment [4], in [5] and in [6]. The compound was called inactive in [7] and in [9].

As for `c1ccc(N=NNc2ccccc2)cc1`, the compound was classed as inactive in [1], in [2], in [3], in [10] and in experiment [9]. Besides, the half-maximal activity concentration (AC50) in experiment [4] was 151 µM (active); in [6] it was 125 µM (active); in experiment [7], 25.8 µM (active); in experiment [8], 21.7 µM (active).

As to `CCC(C)(C)c1ccc(O)c(C(C)(C)CC)c1`, the result in experiment [1], in experiment [2], in experiment [3], in experiment [5], in experiment [10] and in [6] was inactive. Moreover, in experiment [9], the compound was classed as inactive. In addition, the AC50 in [7] is 2.73 µM (active); in experiment [8], 11.1 µM (active).

Turning to `CCOP(OCC)OCC`, the outcome in experiment [1], in experiment [2], in experiment [3], in [4], in [10] and in experiment [6] was inactive. Besides, the compound was classed as inactive in experiment [7] and in [9].

As for `CCc1ccccc1N`, the outcome in experiment [1], in experiment [2], in [3], in [5], in experiment [10] and in experiment [6] was inactive. Also, the compound was classed as inactive in experiment [8] and in experiment [9]. Also, the AC50 in [7] was 68.3 µM (active).

For `c1cc[c]([Hg][c]2ccccc2)cc1`, the compound was called inactive in experiment [1], in experiment [2], in [3], in [4], in experiment [6] and in experiment [7]. Besides, the compound was called inactive in experiment [8]. Moreover, the AC50 in experiment [9] is 25.6 µM (active).

On to `Nc1ncc([N+](=O)[O-])s1`, for which the compound was called inactive in experiment [1], in experiment [2], in [3], in experiment [4], in experiment [6] and in experiment [7]. Moreover, the call in experiment [9] was inactive.

With `CC(=[OH+])/C=C(/C)[O-].CC(=[OH+])/C=C(/C)[O-].CC(=[OH+])/C=C(/C)[O-].[Al]`, the compound was called inactive in experiment [1], in experiment [2], in experiment [3], in experiment [4], in [5] and in [6]. The outcome in experiment [7], in [8] and in experiment [9] was inactive.

Regarding `COP(=O)(OC)O/C(=C\Cl)c1cc(Cl)c(Cl)cc1Cl`, the outcome in [1], in [3] and in [9] was inactive. For the same compound, the AC50 in experiment [2] is 100 µM (active); in experiment [4], 153 µM (active); in experiment [6] it was 35.2 µM (active); in experiment [7], 1.4 µM (active).

Regarding `Clc1nc(Cl)nc(Cl)n1`, the result in experiment [1], in experiment [2], in experiment [3], in experiment [10], in experiment [6] and in [8] was inactive. For the same compound, the compound was classed as inactive in [9]. Also, the concentration at half-maximal activity (AC50) in experiment [4] was 144 µM (active); in experiment [7], 34.9 µM (active).

In the case of `O=C1C(Cl)=C(Cl)C(=O)c2ccccc21`, the compound was called inactive in experiment [1], in [2], in [3], in experiment [5], in experiment [6] and in experiment [7]. For the same compound, the compound was called inactive in experiment [9]. Also, in experiment [4], the AC50 is 13.6 µM (active).

For `O=C(Cl)c1ccc(Cl)cc1`, the compound was classed as inactive in experiment [1], in [2], in [3], in experiment [4], in [5] and in [6]. In addition, the compound was classed as inactive in experiment [7] and in [9].

As for `CCOP(=S)(OCC)Oc1nc(Cl)c(Cl)cc1Cl`, the result in [1], in experiment [2], in experiment [3], in [4], in experiment [10] and in experiment [6] was inactive. The call in experiment [8] and in experiment [9] was inactive. Further, the AC50 in experiment [7] is 5.24 µM (active).

Take `COS(=O)(=O)c1ccc(C)cc1`: the compound was called inactive in [1], in experiment [2], in experiment [3], in experiment [4], in [5] and in experiment [6]. Also, the result in [7], in experiment [8] and in experiment [9] was inactive.

In the case of `C=C(C)C#N`, the compound was called inactive in experiment [1], in experiment [2], in experiment [3], in [4], in experiment [10] and in experiment [6]. The outcome in experiment [7] and in experiment [9] was inactive.
